# Test results taken from PubChem BioAssay (NCATS).
# Records with an inconclusive call do not appear. Entries that show only a call come without a potency. Activity calls are given as the source filed them. Unless noted, the call rests on the fitted dose curve; in most records, active means well fitted inhibition curve with a large enough effect; inconclusive means small, poorly fitted or top-dose-only effect; inactive means flat fitted curve, though single readings scatter.
# Tests used:
# [1] = qHTS profiling for inhibitors of Plasmodium falciparum proliferation (AID 504749); further: nearly all actives have a fitted effect of over 60% in size; further: potency means the concentration at half of the fitted maximal effect; details: P. falciparum in erythrocytes, SYBR Green DNA, 72 h
# How it was run: (§1)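 Infected RBCs, 0.3% parasitemia/2.5% Hct final; cpd 72 h, 37 C, 5% CO2; lysis buffer with saponin/triton/SYBR Green I, o/n RT dark; FI 485/535; norm. to artemisinin (0.29 uM) and DMSO.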
# [2] = tested on: 3D7; assay: as above; details: P. falciparum in erythrocytes, SYBR Green DNA, 72 h; series mostly up to 28.7 µM
# How it was run: as §1
# [3] = tested on: 7G8; assay: as above; details: P. falciparum in erythrocytes, SYBR Green DNA, 72 h; series mostly up to 28.7 µM
# How it was run: as §1
# [4] = qHTS drug screen for cell cycle checkpoint inhibitors in PARPi-resistant BRCA-mutant ovarian cancer cell lines. (AID 1963452; calls by dose curve); details: PEO1/OlaR viability, CellTiter-Glo luminescence, 96 h, stronger effect = lower value
# How it was run: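 PEO1, PEO4 and PEO1/OlaR ovarian cancer cells, 600 per well, exposed 96 h at 37C to a dilution series. Viability read by CellTiter-Glo luminescence, normalized to DMSO and empty wells; activity summarized as Z-AUC.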
# [5] = tested on: AA1029; assay: qHTS profiling for inhibitors of Plasmodium falciparum proliferation (AID 504749); further: nearly all actives have a fitted effect of over 60% in size; further: potency means the concentration at half of the fitted maximal effect; details: P. falciparum in erythrocytes, SYBR Green DNA, 72 h; series mostly up to 28.7 µM
# How it was run: as §1
# [6] = at 12.8 µM (top of the series), parasite line A
# [7] = at 12.8 µM (top of the series), parasite line B
# [8] = at 28.7 µM (top of the series), parasite line A
# [9] = at 28.7 µM (top of the series), parasite line B
smiles,measurement,setting,value
CNCCCC1c2ccccc2C=Cc2ccccc21,"activity, negative = inhibition",[1]; [6],3.94% (inactive)
same,"activity, negative = inhibition",[1]; [7],-1.98% (inactive)
same,Potency,[2],inactive
same,Potency,[3],5.62 µM (active)
Cc1c(O)cccc1C(=O)N[C@@H](CSc1ccccc1)[C@H](O)CN1C[C@H]2CCCC[C@H]2C[C@H]1C(=O)NC(C)(C)C,Z-AUC,[4],-0.819 (inactive)
same,Z-AUC,[4]; measured here: PEO1 parental Z-AUC,-0.979
same,Z-AUC,[4]; measured here: PEO4 Z-AUC,-1.07
same,Potency,[1]; parasite line B,7.94 µM (active)
same,Potency,[2],12.6 µM (active)
c1ccc(CN(CC2=NCCN2)c2ccccc2)cc1,"activity, negative = inhibition",[1]; [8],-1.61% (inactive)
same,"activity, negative = inhibition",[1]; [9],-1.95% (inactive)
same,Potency,[2],inactive
same,Potency,[3],4.47 µM (active)
COc1cc(C)c(Cc2cnc(N)nc2N)cc1OC,Potency,[1]; parasite line A,4.47 µM (active)
same,Potency,[1]; parasite line B,11.2 µM (active)
same,Potency,[2],11.2 µM (active)
same,Potency,[3],inactive
same,Potency,[5],inactive
CCCCOc1cc(C(=O)OCCN(CC)CC)ccc1N,"activity, negative = inhibition",[1]; [6],8.11% (inactive)
same,"activity, negative = inhibition",[1]; [7],4.89% (inactive)
same,Potency,[2],inactive
same,Potency,[3],inactive
same,Potency,[5],inactive
O=C1OC(OC(=O)c2cccnc2Nc2cccc(C(F)(F)F)c2)c2ccccc21 (stereo not drawn),"activity, negative = inhibition",[1]; [8],-4.18% (inactive)
same,"activity, negative = inhibition",[1]; [9],2.45% (inactive)
same,Potency,[2],inactive
same,Potency,[3],inactive
same,Potency,[5],inactive
O=C(O)c1ccccn1,"activity, negative = inhibition",[1]; [8],0.929% (inactive)
same,"activity, negative = inhibition",[1]; [9],-26.4% (inactive)
same,Potency,[2],inactive
same,Potency,[3],inactive
same,Potency,[5],inactive
O=C(CCCN1CCN(c2ccccn2)CC1)c1ccc(F)cc1,"activity, negative = inhibition",[1]; [8],-3.57% (inactive)
same,"activity, negative = inhibition",[1]; [9],15.4% (inactive)
same,Potency,[2],inactive
same,Potency,[3],inactive
same,Potency,[5],inactive
CC1(C)[C@@H]2CC[C@@]1(C)C(=O)C2,"activity, negative = inhibition",[1]; [8],5.82% (inactive)
same,"activity, negative = inhibition",[1]; [9],6.35% (inactive)
same,Potency,[2],inactive
same,Potency,[3],inactive
same,Potency,[5],inactive
NCCNCCNCCN,"activity, negative = inhibition",[1]; [8],4.28% (inactive)
same,"activity, negative = inhibition",[1]; [9],2.86% (inactive)
same,Potency,[2],inactive
same,Potency,[3],inactive
same,Potency,[5],inactive
O=c1cc[nH]c(=O)[nH]1,"activity, negative = inhibition",[1]; [8],9.07% (inactive)
same,"activity, negative = inhibition",[1]; [9],2.41% (inactive)
same,Potency,[2],inactive
same,Potency,[3],inactive
same,Potency,[5],inactive
CC(O)COc1ccccc1 (stereo not drawn),"activity, negative = inhibition",[1]; [8],5.76% (inactive)
same,"activity, negative = inhibition",[1]; [9],0.212% (inactive)
same,Potency,[2],inactive
same,Potency,[3],inactive
same,Potency,[5],inactive
COc1cc2[nH]c(=O)[nH]c(=O)c2cc1OC,"activity, negative = inhibition",[1]; [6],-1.12% (inactive)
same,"activity, negative = inhibition",[1]; [7],-2.32% (inactive)
same,Potency,[2],inactive
same,Potency,[3],inactive
same,Potency,[5],inactive
Nc1ccc(S(=O)(=O)Nc2ccccc2)cc1,"activity, negative = inhibition",[1]; [8],-9.52% (inactive)
same,"activity, negative = inhibition",[1]; [9],11.6% (inactive)
same,Potency,[2],inactive
same,Potency,[3],inactive
same,Potency,[5],inactive
CCOC(=O)[C@H](CCc1ccccc1)N[C@@H](C)C(=O)N1C(=O)N(C)C[C@H]1C(=O)O,"activity, negative = inhibition",[1]; [8],8.56% (inactive)
same,"activity, negative = inhibition",[1]; [9],16.1% (inactive)
same,Potency,[2],inactive
same,Potency,[3],inactive
same,Potency,[5],inactive
